TEAD-YAP block = TEAD-YAP interaction inhibition, primary screen, TEAD-YAP interaction inhibitor project, luminescence, HEK-TIYL cells; TEAD-Gal4/YAP UAS-luciferase luminescence; inhibition, % at 9.12 µM; 640,000 tested, 1.4% active; in the data active = inhibition above about 32%;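 also: 0% = median of test compound wells and 100% = reference inhibitor wells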
GPR151 activ = activators of human GPR151, primary screen, cell-based, PathHunter beta-arrestin, luminescence | AID 1508602, 2020 | PathHunter beta-arrestin GPR151 cells | activation, % at 11.2 µM | 650,000 tested, 1% active; in the data active = activation above about 4.9%;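 also: 0% = median of compound wells and 100% = cells with positive control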
Target sequence (Q8TDV0 whole entry, looked up): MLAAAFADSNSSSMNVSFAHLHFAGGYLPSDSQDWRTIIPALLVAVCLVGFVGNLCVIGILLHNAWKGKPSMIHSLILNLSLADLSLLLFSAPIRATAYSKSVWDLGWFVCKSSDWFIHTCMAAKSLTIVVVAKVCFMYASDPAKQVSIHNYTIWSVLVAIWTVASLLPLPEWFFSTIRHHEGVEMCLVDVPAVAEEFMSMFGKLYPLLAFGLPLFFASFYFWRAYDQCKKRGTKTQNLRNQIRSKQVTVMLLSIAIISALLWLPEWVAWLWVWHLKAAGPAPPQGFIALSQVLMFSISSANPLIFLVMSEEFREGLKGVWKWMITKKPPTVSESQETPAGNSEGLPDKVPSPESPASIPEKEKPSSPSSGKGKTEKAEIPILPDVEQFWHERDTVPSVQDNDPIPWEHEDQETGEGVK
MITF primary = MITF inhibitors, primary screen, biochemical, AlphaScreen, human. Microphthalmia-associated transcription factor (Homo sapiens), O75030. 650,000 tested, 0.91% active. AlphaScreen MITF homodimerization, bead proximity signal. inhibition, % at 2.6 µM. AID 1259374, 2018; in the data active = inhibition above about 50%;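 also: 0% = vehicle wells with protein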
FBW7 act = FBW7 E3 ligase activators, primary screen, biochemical, AlphaScreen, human; F-box/WD repeat-containing protein 7 (Homo sapiens), Q969H0; AlphaScreen FBW7–phospho-cyclin E peptide binding, activator screen; 650,000 tested, 0.13% active; normalized activity (activation), % at 26.1 µM; in the data active = normalized activity above about 1.9%;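 also: purified mutant Fbw7 with reduced substrate affinity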
An asterisk follows results filed as active. Compounds with a hit are over-represented: about 3.4% of the library has one in this group of screens.

`CC(C)(C)c1ccc(C(=O)NCCOc2ccccc2)cc1` gave TEAD-YAP block 36*, GPR151 activ -2, MITF primary 2 and FBW7 act 0.
CCOC(=O)c1[nH]c(C)c(CNc2cc(OC)ccc2OC)c1C was read as TEAD-YAP block 50*, GPR151 activ 0, MITF primary 12 and FBW7 act 0.
Cc1cc(Nc2nc3ccccc3[nH]c2=O)n(-c2ccc([N+](=O)[O-])cc2)n1 was read as TEAD-YAP block 59*, GPR151 activ 0, MITF primary 2 and FBW7 act 0.
`O=C(Nc1ccccc1Cl)c1cc(-c2ccc(Br)cc2)nc2ccccc12` gave TEAD-YAP block 9, GPR151 activ -1, MITF primary 18 and FBW7 act 0.
COc1cc(/C=N/NC(=O)CSc2nc3ccccc3s2)ccc1O was read as TEAD-YAP block 5, GPR151 activ 2, MITF primary 23 and FBW7 act 1.
Screening COc1ccc(NC(=O)c2ccc(C)cc2Cl)cc1 returned TEAD-YAP block 73*, GPR151 activ -5, MITF primary 48 and FBW7 act 0.
Cc1ccc(S(=O)(=O)N2c3ccccc3CC2C)cc1 (stereo not drawn) was read as TEAD-YAP block 4, GPR151 activ -1, MITF primary -10 and FBW7 act 0.
`CC(NCCN(C)C)C(=O)NCc1ccco1` (stereo not drawn) gave TEAD-YAP block -2, GPR151 activ 1, MITF primary -1 and FBW7 act 0.
For COCCCNc1nccn2c(-c3cccc(OC(F)(F)F)c3)cnc12 the results were TEAD-YAP block 40*, GPR151 activ 1, MITF primary 20 and FBW7 act -1.
For CCOc1ccc(-n2c(=S)sc3c2nc(SCC(=O)NCc2ccccc2)n2c4ccccc4nc32)cc1 the results were TEAD-YAP block 4, GPR151 activ 0, MITF primary -1 and FBW7 act 0.
`CC(=O)Nc1ccc(NC(C)=O)c2c1C(=O)c1c(NC(C)=O)ccc(NC(C)=O)c1C2=O` gave TEAD-YAP block 1, GPR151 activ 2, MITF primary 82* and FBW7 act 0.
For Cn1cnnc1-c1ccc(Nc2nccc(-c3cncc(N4CCOCC4)c3)n2)cc1 the results were TEAD-YAP block 33*, GPR151 activ 0, MITF primary 27 and FBW7 act 1.
Cc1ccccc1OCC(=O)Nc1ccc(C(N)=O)cc1 was read as TEAD-YAP block -1, GPR151 activ -1, MITF primary 11 and FBW7 act 0.
For O=C(Nc1noc2ccccc12)c1cccc(F)c1 the results were TEAD-YAP block -17, GPR151 activ -4, MITF primary -4 and FBW7 act 0.
`COc1ccc(C(=O)COC(=O)c2cccc(N3C(=O)C4CC=CC(C)C4C3=O)c2)cc1` (stereo not drawn) gave TEAD-YAP block -14, GPR151 activ -1, MITF primary -2 and FBW7 act 0.
`Cc1cc(-c2ccc(S(=O)(=O)N3c4ccccc4CC3C)cc2)on1` (stereo not drawn) gave TEAD-YAP block 61*, GPR151 activ 0, MITF primary 3 and FBW7 act 0.
For N#Cc1ccc(/C=N/NC(=O)c2cc(O)cc(O)c2)cc1 the results were TEAD-YAP block 33*, GPR151 activ 2, MITF primary 0 and FBW7 act 0.
For COc1ccc(C2C(C#N)=C(N)Oc3c2sc2ccccc32)cc1OC (stereo not drawn) the results were TEAD-YAP block 56*, GPR151 activ 2, MITF primary 8 and FBW7 act 0.
NC(=O)c1ccc(N2CCN(S(=O)(=O)c3ccccc3)CC2)c([N+](=O)[O-])c1 was read as TEAD-YAP block 34*, GPR151 activ 5, MITF primary 3 and FBW7 act 0.
For CC1CCCN(c2ncnc3c2cnn3-c2ccc(Cl)cc2)C1 (stereo not drawn) the results were TEAD-YAP block 94*, GPR151 activ 1, MITF primary -8 and FBW7 act 0.
COc1cccc(/C=C2\CN(C)C/C(=C\c3cccc(OC)c3OC)C2=O)c1OC was read as TEAD-YAP block 33*, GPR151 activ 0, MITF primary 17 and FBW7 act 0.
For Cc1ccc([N+](=O)[O-])cc1NC(=O)c1ccccc1Cl the results were TEAD-YAP block 3, GPR151 activ 1, MITF primary 5 and FBW7 act 0.
`O=C(O)COc1ccc(/C=N/N2C(=O)C3C4C=CC(C5CC45)C3C2=O)cc1` (stereo not drawn) gave TEAD-YAP block 1, GPR151 activ 0, MITF primary -6 and FBW7 act 0.
OC(COCc1ccccc1)Cn1cnc2ccccc21 (stereo not drawn) was read as TEAD-YAP block -5, GPR151 activ 2, MITF primary 1 and FBW7 act 0.
`CC1CCCCN1Cc1cc(Cl)c2cccnc2c1O` (stereo not drawn) gave TEAD-YAP block 73*, GPR151 activ 1, MITF primary 30 and FBW7 act -1.
`Cc1nc(O)c(C(c2ccc(C(=O)O)cc2)c2c(O)nc(C)[nH]c2=O)c(=O)[nH]1` gave TEAD-YAP block -12, GPR151 activ -1, MITF primary 11 and FBW7 act 0.
For COc1cc(Nc2nc(N3CCOCC3)ncc2C)cc(OC)c1OC the results were TEAD-YAP block 10, GPR151 activ -1, MITF primary 12 and FBW7 act 0.
Screening CCOC(=O)C1CCCN(Cc2ccc(OC)c(OC)c2OC)C1 (stereo not drawn) returned TEAD-YAP block -2, GPR151 activ 1, MITF primary 33 and FBW7 act 0.
For O=[N+]([O-])c1cc(-c2cnc3ccccc3n2)ccc1N1CCCCCC1 the results were TEAD-YAP block 71*, GPR151 activ -1, MITF primary 15 and FBW7 act 1.
`CSc1cc(C)c2c(c1)COC1(CCN(C(=O)NC(C)(C)C)CC1)O2` gave TEAD-YAP block -1, GPR151 activ -1, MITF primary 6 and FBW7 act 0.
Screening CCN1CCN(CCOc2ccc3ccccc3c2)CC1 returned TEAD-YAP block 9, GPR151 activ 1, MITF primary 37 and FBW7 act 0.
FC(F)(F)c1ccccc1NC(=S)N/N=C1\CC2CC=CC12 (stereo not drawn) was read as TEAD-YAP block 47*, GPR151 activ -1, MITF primary 19 and FBW7 act 0.
`O=C(/C=C/c1cccs1)NC(=S)NNC(=O)c1ccccc1O` gave TEAD-YAP block 81*, GPR151 activ 4, MITF primary 40 and FBW7 act -1.
